Growth data for 40 compounds are collected here from PubChem BioAssay (NCI).

Compounds without any hit were thinned out: in the full panel of roughly 83,000, 20% have a hit.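 For each line, cells grew in 96-well plates with the test compound present at a single concentration for 48 hours.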 A number with no mark means an inactive call. Active and inactive are the calls of the source. Rule for the calls: active = growth percent below 10; inactive = the rest.

In the first assay the test system is SNB-75 CNS. In words: NCI-60 one-dose screen, 48 h (100 = growth as untreated, 0 = no growth, -100 = all killed). The settings on record: 10 µM unless noted.
For the compound `CC(=O)N1N=C(c2ccc(Nc3nc(Nc4ccc(Cl)cc4)nc(Nc4ccc(Cl)cc4)n3)cc2)CC1c1ccco1` (centres undefined), the growth is 112%.

For `CCS/C(Nc1ccccc1)=C(\C#N)C(=O)N/N=C/c1ccc(Cl)cc1Cl`, the growth was -6.89% (active). For `CCOC(=O)C(=Cc1cccc(Cl)c1)C(=O)OCC`, the growth is 35.3%. On the same count and under the same terms, with `CN[C@]12CC3(C=CC(=O)C=C3)O[C@@]1(Cc1ccc(OC)cc1)N(C)C(=O)N2` the figure was 37.8%.

Another assay concerns SNB-19 CNS. The assay is described as above. The settings on record: 10 µM unless noted.
As for `Cn1cc(-c2csc(-c3ccc(Cl)cc3)n2)c2cccnc21`, the growth was -41.8% [100 µM] (active). Consider `COc1cc(-c2nc(SCCC(C)C)nc(Nc3ccccc3Cl)c2C#N)cc(OC)c1OC`, for which the growth was 98.9%. With `CCn1c(=S)[nH]c2c(=O)n(C)c(=O)n(C)c21`, the growth is 100%.

Turning to `c1ccc(CNc2c3ccccc3nc3ccccc23)cc1`, the growth was 39.4%.

`COCCn1c(-c2csc(-c3cn(C)c4ccc(OC)cc34)n2)cc2cccnc21`: the growth was 85.3%. `CCOC(=O)CSc1ncnc2c1c(-c1ccccc1)c(-c1ccccc1)n2-c1ccc(C)cc1`: the growth was 63.4%.

With `COc1cc2oc(-c3cccc(NC(=O)c4cccc(Br)c4)c3)cc(=O)c2c(OC)c1OC`, the growth is 75.2%. Take `Cc1ccc(Cl)cc1Nc1nc(C(F)(F)F)ccc1C(=O)N/N=C/c1cccnc1`: the growth was 36.8%. `Cn1c(=O)c2c(nc(NC3=NS(=O)(=O)c4ccccc43)n2CC(=O)N2CCc3ccccc32)n(C)c1=O`: the growth is 101%. The same measure, in the same setting: with `Cc1cccc(Cl)c1NC(=O)c1ccc2nc(NC(=O)NCCN(C)C)sc2c1` the figure was 105%; with `CCOC(=O)c1c(C)nc2c(c1N)CC(=O)N2Cc1cc(F)cc(Cl)c1`, 100%; with `COC(C(=O)[C@@H](O)[C@@H](C)O)[C@@H]1Cc2cc3cc(O[C@H]4C[C@@H](O[C@H]5C[C@@H](O)[C@H](O)C(C)O5)[C@H](O)C(C)O4)cc(O)c3c(O)c2C(=O)[C@H]1O[C@H]1C[C@@H](O[C@H]2C[C@@H](O[C@H]3C[C@@H](OC)[C@H](O)C(C)O3)[C@@H](O)C(C)O2)[C@H](O)C(C)O1` (some centres undefined), 40.1%. As for `CN([O-])c1nc(N(C)[O-])nc(N2CCOCC2)n1.CN([O-])c1nc(N(C)[OH2+])nc(N2CCOCC2)n1.[Fe+3]`, the growth was 108% [100 µM].

On to `CCOP(=O)(OCC)c1nc(-c2ccccc2)oc1NCc1cccnc1`, for which the growth was 97.5%. On the same count and under the same terms, with `CCn1c(SCC(=O)c2ccc(Br)cc2)nnc1-c1ccncc1` the figure was 99.2%; with `CCCCNc1ccc(C#N)c(OCCN(CC)CC)c1`, 98.1%; with `N#Cc1c(-c2ccc(Cl)cc2)nc(NN=Cc2cccc(O)c2)nc1N1CCOCC1`, 86.9%. As to `CS(=O)(=O)Nc1cc(-c2ccc3ncnc(Nc4c(Cl)ccc5c4OCO5)c3c2)cnc1Cl`, the growth is -4.15% (active). For `Fc1cccc(CNc2c3ccccc3nc3ccccc23)c1F`, the growth was 58.5%. Still for that read-out and setting: with `COC(=O)CNC(=O)[C@H](Cc1ccccc1)NCc1ccncc1` the figure was 97.7%; with `O=C(NCCCN1CCOCC1)c1cccc(N2C(=O)/C(=C/c3ccc(F)cc3)SC2=S)c1`, 92.8%. The same measure, in the same setting: the value for `O=[N+]([O-])/C(=C/C=C/c1ccccc1)c1ccccc1` was 85.9%; that for `Cn1cc(-c2csc(-c3c[nH]c4ccc(Br)cc34)n2)c2cnccc21` was -85.5% (active).

As for `C=C(C)[C@@H]1CC[C@]2(C(=O)N3CCN(C)CC3)CC[C@]3(C)[C@H](CC[C@@H]4[C@@]5(C)CC(=C/c6ccncc6)/C(=N/O)C(C)(C)[C@@H]5CC[C@]43C)[C@@H]12`, the growth was 79.7%. For `COc1cc(N2C(=O)[C@H](O)C2c2ccc(SC)cc2)cc(OC)c1OC` (some centres undefined), the growth was 35.9%.

As for `CCCCC(=O)c1ccco1`, the growth was 86.4%.

In the case of `C=C(C)[C@@H]1CC[C@]2(C)[C@H](CC=C3[C@@H]4[C@H](C)[C@@H](C)CC[C@]4(CO)CC[C@]32C)[C@@]1(C)CCCN`, the growth was 72.3%. As for `COc1ccc2[nH]cc(-c3nc(-c4c[nH]c5ccncc45)cs3)c2c1`, the growth is 47.1%.

On to `Oc1ccc(CN2CCC(N3CCCCC3)CC2)c2cccnc12`, for which the growth is 23.7%. As for `CC(C)(C)c1cc(-c2nc3ccc(N4CCN(S(C)(=O)=O)CC4)cc3[nH]2)cc(C(C)(C)C)c1O`, the growth is 104%.

For the compound `COc1ccc2c(c1)c(-c1noc(C(=O)c3cn(C)c4ccc(Br)cc34)n1)cn2C`, the growth is 102%. On the same count and under the same terms, the value for `C[C@H](NC(=O)[C@@H](C)N)[C@H](Oc1ccc2c(cnn2-c2ccc(F)cc2)c1)c1ccc2c(c1)OCCO2` was 65.9%; that for `C=C(C)[C@@H]1CC[C@]2(C(=O)O)CC[C@]3(C)[C@H](CC[C@@H]4[C@@]5(C)C[C@@H](Cc6cn(CCO[C@@H]7O[C@H](COC(C)=O)[C@H](OC(C)=O)[C@H](OC(C)=O)[C@H]7OC(C)=O)nn6)[C@H](O)C(C)(C)[C@@H]5CC[C@]43C)[C@@H]12` was 64.5%.

With `CCN(CC)CCOc1ccc(-c2c(-c3ccccc3)c(=O)oc3ccccc23)cc1`, the growth was 90.7%.

Regarding `COc1ccc2c(O)c(/C=C3\N=Nc4ccccc43)oc2c1C[C@@H]1CCNC[C@H]1F`, the growth was 84.1%.

For the compound `COc1cc(OC)cc(C2=C3CC[C@@H]4[C@H](CC[C@]5(C)C(=O)CC[C@@H]45)C3=CC3C(O)c4cccnc4N4C(=O)COC234)c1` (some centres undefined), the growth was 92%.

Turning to `CC(=O)N1N=C(c2ccc(Nc3nc(Nc4ccc(Cl)cc4)nc(Nc4ccc(Cl)cc4)n3)cc2)CC1c1ccco1` (centres undefined), the growth was 101%.

In the case of `CCS/C(Nc1ccccc1)=C(\C#N)C(=O)N/N=C/c1ccc(Cl)cc1Cl`, the growth was 19.6%.

For `CCOC(=O)C(=Cc1cccc(Cl)c1)C(=O)OCC`, the growth was 51.5%.

Regarding `CN[C@]12CC3(C=CC(=O)C=C3)O[C@@]1(Cc1ccc(OC)cc1)N(C)C(=O)N2`, the growth is 64.4%.
